# ALOX12 inhib = inhibitors of human 12-lipoxygenase (ALOX12); P18054; purified 12-hLO, xylenol orange hydroperoxide absorbance; Potency, µM (top dose mostly 57.1 µM), inactives show at the top dose activity change, negative = inhibition, usual class: inhibitors; hit rate 0.12% among 150,000; AID 1452; also: potency is read from the fitted curve at half-maximal effect; nearly all actives have a fitted effect of over 55% in size
# Target sequence (P18054 whole entry, looked up): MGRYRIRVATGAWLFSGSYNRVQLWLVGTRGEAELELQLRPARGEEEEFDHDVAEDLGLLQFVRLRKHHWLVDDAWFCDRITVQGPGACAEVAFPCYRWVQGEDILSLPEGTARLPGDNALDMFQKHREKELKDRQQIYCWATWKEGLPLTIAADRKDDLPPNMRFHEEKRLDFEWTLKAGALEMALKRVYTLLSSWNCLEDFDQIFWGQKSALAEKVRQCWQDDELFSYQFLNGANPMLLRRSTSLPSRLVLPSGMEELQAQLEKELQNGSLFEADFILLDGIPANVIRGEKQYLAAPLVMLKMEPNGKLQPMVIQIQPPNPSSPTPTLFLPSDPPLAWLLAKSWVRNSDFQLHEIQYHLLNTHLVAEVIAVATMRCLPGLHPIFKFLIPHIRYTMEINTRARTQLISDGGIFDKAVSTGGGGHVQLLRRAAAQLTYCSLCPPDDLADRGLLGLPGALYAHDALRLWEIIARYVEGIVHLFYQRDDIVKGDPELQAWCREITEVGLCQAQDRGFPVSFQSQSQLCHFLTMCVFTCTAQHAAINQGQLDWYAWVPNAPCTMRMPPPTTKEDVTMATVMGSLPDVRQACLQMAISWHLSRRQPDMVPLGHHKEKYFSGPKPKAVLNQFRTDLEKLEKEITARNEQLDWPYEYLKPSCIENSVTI
#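 Lipoxygenase turnover measured by absorbance at 573 and 405 nm after Fe-XO development. Human 12hLO 150 nM, arachidonate 40 uM, pH 7.0 Hepes buffer with detergent; 15 min compound preincubation, 30 min reaction.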
# GLA spleen mod = alpha-galactosidase A (human) modulation; AID 2107; Potency, µM (doses to about 80 µM), for the others: top-dose activity change, negative = inhibition, most hits filed as inhibitors; hit rate 0.008% among 240,000; human spleen homogenate, 4MU-alpha-Gal fluorescence, 40 min;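 also: potency is read from the fitted curve at half-maximal effect; 0% = enzyme with vehicle and -100% = no enzyme basal signal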
#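 Human spleen homogenate (1 ug) was the enzyme source, with 4-methylumbelliferyl-alpha-D-galactopyranoside (1 mM final) in pH 5.0 citrate buffer with 0.01% Tween-20. Compounds were titrated; after 40 min at 37C, NaOH/glycine stop, 4-MU fluorescence read; AC50 from Hill fits.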
# ALDH1A1 inh = blocks purified human ALDH1A1 activity. P00352. Purified ALDH1A1, NADH fluorescence, propionaldehyde substrate. Potency, µM (titrated, usually from 75.3 µM), for inactives: top-dose activity, negative = inhibition, hits mostly inhibitors. hit rate 7.3% among 220,000. AID 1030; active = well fitted inhibition curve with a large enough effect, not every such curve was filed as active; inconclusive = small, poorly fitted or top-dose-only effect, or another doubt; inactive = no such curve, though single readings can be large or run the other way;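 also: potency is read from the fitted curve at half-maximal effect; plate controls were no enzyme wells and a reference inhibitor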
# HPGD inh = blocks human HPGD enzyme activity | P15428 | purified HPGD, NADH fluorescence kinetic, PGE2 substrate | Potency, µM, without a hit: at the highest dose activity change, negative = inhibition, most hits filed as inhibitors | hit rate 4.3% among 150,000 | AID 894; active = well fitted inhibition curve with a large enough effect, not every such curve was filed as active; inconclusive = small, poorly fitted or top-dose-only effect, or another doubt; inactive = no such curve, though single readings can be large or run the other way; also: potency is read from the fitted curve at half-maximal effect
#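 20 nM HPGD preincubated 15 min at room temperature with compound in 50 mM Tris-HCl pH 8, 0.01% Tween 20. Started with 1 mM NAD+ and 30 uM prostaglandin E2; NADH fluorescence (360/450 nm) read 5 times over 30-s intervals, last minus first.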
# PNC assembly inh = blocks assembly of the perinucleolar compartment; PC3M PTB-GFP, PNC prevalence imaging, 16 h; stronger effect = lower value; hit rate 3.1% among 140,000; activity change (PNC), negative = inhibition, % at 10 µM;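 active = readout at or below -70, meaning at least 70% loss of cells showing the perinucleolar compartment, a nuclear body marking cancer cells; inconclusive = readout between -30 and a set limit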;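 also: plate controls were DMSO wells for no effect and camptothecin positive control wells for full effect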
#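 Read-out is percentage of cells bearing a perinucleolar compartment, from automated 20x imaging of fixed, Hoechst-stained PC3M PTB-GFP cells. Cells were seeded 4 h, then exposed 16 h to compound (23 nl of library stock) in duplicate plates.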
# GLA inh pH 4.5 = inhibitors of human alpha-galactosidase A at pH 4.5; AID 1467; activity change, negative = inhibition, % at 105 µM; 230,000 tested, under 10 active; purified enzyme, 4-MU-alpha-Gal fluorescence, pH 4.5;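 also: 0% = full activity with enzyme and -100% = basal without enzyme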
# Active calls of the source: *; ? = inconclusive; nt = not tested or not shown; [ ] = another dose, or the depositor's remark. Shown are actives, neighbours in structure and some others; about 10% of the full set was active somewhere. Unless noted, calls follow the shape of the dose curve; as a rule, active = well fitted curve in the direction sought with a large enough effect; inconclusive = small, poorly fitted or top-dose-only effect, or another doubt; inactive = no such curve, though single readings can be large; an effect the other way counts as inactive or inconclusive. Unless noted, % is scaled to controls: 0 for no effect and ±100 for the full control effect.
SMILES,ALOX12 inhib,GLA spleen mod,ALDH1A1 inh,HPGD inh,PNC assembly inh,GLA inh pH 4.5
N[C@H](C(=O)O)C1C(C(=O)O)C1C(=O)O (stereo not given in full),nt,-2%,?,nt,nt,nt
CCCCCCCCC(=O)NC(NC(=S)N1CCOCC1)C(Cl)(Cl)Cl (stereo not given),-9%,-13%,?,-21%,-100*,-9
C/C(=N/OCC(=O)Nc1ccc(C)cc1C)c1cccs1,-1%,13%,20%,7.9µM*,31,-1
O=C(O)C1Nc2c(O)cc(Cl)c([N+](=O)[O-])c2C2C=CCC12 (stereo not given),nt,4%,13µM*,nt,nt,5
COc1ccc(C2CC(=O)Oc3c(C(CCN4CCOCC4)c4ccc5c(c4)OCO5)c(OC)cc(OC)c32)cc1 (stereo not given),nt,10%,nt,nt,nt,nt
CC1=N/C(=C/c2cccnc2)C(=O)O1,nt,8%,10%,nt,nt,-3
NS(=O)(=O)c1ccc2c(c1)C1C=CCC1C(C1CC=CCC1)N2 (stereo not given),?,-6%,?,-17%,-28,1
COc1ccccc1NC(=O)CN1CC(=O)Nc2ccccc21,nt,-2%,3.5µM*,nt,nt,6
CCOC(=O)C1(CCCc2ccccc2)CCN(C(=O)COC)CC1,nt,3%,nt,nt,nt,-6
CN1C=CC=C/C1=C1\SC(=S)N(C2CCCCC2)C1=O,-14%,?,14µM*,-14%,-8,-11
CC(=O)Nc1ccc(-c2csc(NC(C)c3ccccc3)n2)cc1 (stereo not given),nt,-5%,18µM*,nt,nt,-4
CC(=O)OC1CCC2(C)C(CCC3(C)C2C(=O)C=C2C4CC(C)(C(=O)OCCN5CCCCC5)CCC4(C)CCC23C)C1(C)C (stereo not given),2%,2%,2%,-5%,nt,2
COc1ccc(Nc2nc3ccc(C)cn3c(=O)c2/C=N/O)cc1,nt,2%,2%,nt,nt,-24
O=C(Sc1nnc(-c2ccccc2)o1)N1c2ccccc2Sc2ccccc21,-16%,4%,22µM*,14µM*,-22,-4
CCCCC#CC1C=CC(Oc2ccc(C(=O)OC)cc2)C(COC(=O)OCC)O1 (stereo not given),nt,-12%[17.5 µM],?,nt,nt,nt
O=S(=O)(c1ccc(Br)cc1)N1CCn2c(nc3ccccc32)C1,5%,2%,3%,-4%,13,-5
CCn1c(SCc2ccc(C(=O)Nc3nccs3)cc2)nnc1-c1ccc(N)cc1,4%,7%,16%,-22%,8,2
Cn1cc(-c2nc3cnc(Oc4ccccc4)nc3n(Cc3cccs3)c2=O)c2ccccc21,nt,3%,5%,nt,nt,nt
Cc1ccc(-n2c(O)c(C=Nc3ccccc3-c3n[nH]c(=S)[nH]c3=O)c3ccccc3c2=O)c(C)c1,nt,0%,18µM*,nt,nt,-13
Cc1ccc(NC(=O)N2CCCCC2)cc1NC(=O)N1CCCCC1,nt,14%,15%,nt,nt,2
Cc1nn(-c2ccccc2)c2sc(C(=O)N3CCCCC3)cc12,-16%,-2%,1.8µM*,4µM*,-16,4
Cc1ccsc1C(=O)N1CC(=O)Nc2ccccc21,-4%,-5%,-2%,-14%,?,3
Fc1ccc(CNC(=S)NC2CCCC2)cc1,3%,-7%,14%,-5%,42,3
CCC(NC(=O)c1ccccc1O)c1ccccc1 (stereo not given),-16%,7%,?,?,-109*,-6
O=Cc1ccc(-n2nncc2-c2ccc([N+](=O)[O-])cc2)cc1,nt,7%,13µM*,nt,nt,-2
O=C(Nc1ccc(F)cc1)c1ccccc1NS(=O)(=O)N1CCCC1,nt,-2%,-1%,nt,nt,5
Clc1ccc(-c2ccc(C=Nc3ccc(N4CCOCC4)cc3)o2)cc1,-15%,-6%,3.5µM*,-8%,?,-13
COc1ccccc1NS(=O)(=O)c1cc(NC(=O)c2ccncc2)ccc1N1CCCC1,nt,1%,11µM*,nt,nt,-4

# Bioassay records deposited in PubChem by National Center for Advancing Translational Sciences (NCATS).
